High-throughput results (PubChem BioAssay)
KCNQ2 enhance – potentiators of rat KCNQ2 potassium channel; O88943; CHO-K1 KCNQ2, FluxOR thallium flux fluorescence; active compounds read high; B-score at 10 µM; 310,000 compounds, 0.54% hits;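 active = fluorescence ratio B-score at least 3 SD of library B-scores, with initial fluorescence B-score within 3 of them, cut at about 5.3 in these data; same plate scores as AID 2156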;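 also: B-score of peak minus minimum over baseline fluorescence ratio after K+ and Tl+ stimulus; positive B-score means potentiation of KCNQ2 with more thallium influx and brighter signal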
Target sequence (O88943 whole entry, looked up): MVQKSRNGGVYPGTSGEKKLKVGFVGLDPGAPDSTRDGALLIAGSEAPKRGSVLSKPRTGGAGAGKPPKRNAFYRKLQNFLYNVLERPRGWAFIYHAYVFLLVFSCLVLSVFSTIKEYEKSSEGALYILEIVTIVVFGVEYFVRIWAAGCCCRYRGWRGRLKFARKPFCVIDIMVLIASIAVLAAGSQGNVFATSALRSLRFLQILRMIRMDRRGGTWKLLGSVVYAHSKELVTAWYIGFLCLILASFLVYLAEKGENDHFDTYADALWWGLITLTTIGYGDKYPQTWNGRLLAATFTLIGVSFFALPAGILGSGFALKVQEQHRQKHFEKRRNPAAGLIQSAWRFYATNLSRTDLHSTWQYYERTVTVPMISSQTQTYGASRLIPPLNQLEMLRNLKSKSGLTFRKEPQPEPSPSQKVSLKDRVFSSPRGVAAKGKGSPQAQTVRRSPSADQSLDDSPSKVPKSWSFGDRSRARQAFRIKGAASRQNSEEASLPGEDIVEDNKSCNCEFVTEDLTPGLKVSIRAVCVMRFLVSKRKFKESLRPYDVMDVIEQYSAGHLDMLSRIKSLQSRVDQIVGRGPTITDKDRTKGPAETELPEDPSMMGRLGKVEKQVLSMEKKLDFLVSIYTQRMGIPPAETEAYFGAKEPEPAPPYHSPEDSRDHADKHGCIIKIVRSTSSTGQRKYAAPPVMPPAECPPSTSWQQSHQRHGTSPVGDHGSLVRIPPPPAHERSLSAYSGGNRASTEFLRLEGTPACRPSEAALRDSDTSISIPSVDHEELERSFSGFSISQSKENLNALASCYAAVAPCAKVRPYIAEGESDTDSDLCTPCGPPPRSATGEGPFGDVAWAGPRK
KCNQ2 inh – blocks the rat KCNQ2 potassium channel; CHO-K1 KCNQ2, FluxOR thallium flux, 20 min; active compounds read low; 310,000 compounds, 1.1% hits; O88943; B-score at 10 µM;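 active = fluorescence ratio B-score at most minus 3 library SDs, with starting brightness B-score within 2 library SDs, cut at about -5.5 in these data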
KCNQ2 inh conf – rat KCNQ2 channel inhibition, confirmatory screen | shares compounds with KCNQ2 inh | 1,000 compounds, 57% hits | activity change, negative = inhibition, % at 10 µM | KCNQ2-expressing cells, thallium flux; active compounds read low | AID 493025
KCNQ1 spec – human KCNQ1 activity in KCNQ2 inhibitor specificity screen. AID 493026. activity change, negative = inhibition, % at 10 µM. KCNQ1-expressing cells, FluxOR thallium flux fluorescence; active compounds read low. 1,000 compounds, 15% hits. shares compounds with KCNQ2 inh;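 active = activity change at least 3 SD of negative controls below their mean in both duplicate wells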;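 also: CHO cells stably transfected with KCNQ1 and depolarized by potassium stimulus; peak minus minimum fluorescence over baseline after thallium addition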
CHO parental ctr – counter-screen for KCNQ2 inhibitors: effect in parental CHO cells; shares compounds with KCNQ2 inh; thallium flux counter-screen; active compounds read low; activity change, % at 10 µM; 1,000 compounds, 14% hits; AID 493029
KCNQ2 inh confirm – rat KCNQ2 inhibition confirmed by electrophysiology | 550 compounds, 49% hits | KCNQ2-expressing cells, automated patch clamp current | shares compounds with KCNQ2 inh | AID 588531 | calls only at 10 µM
Of the large screens only hits and unclear results are named; the others gave an inactive call (follow-up assays come after a bar, where shown). Rows were chosen to be rich in hits. Some 1.6% of all compounds tested hit in one or more screens of this group. Unless noted, no rule for the calls is given here.

CCS(=O)(=O)NC(C)c1nnc2n1-c1ccc(Br)cc1C(c1ccccc1Cl)=NC2 (stereo not drawn)	none
CCN(CC)c1ccc(/C=C/[N+](=O)[O-])cc1	KCNQ2 inh -8.76 | KCNQ2 inh conf -75.0% | KCNQ1 spec -79.5% | CHO parental ctr -76.5% | KCNQ2 inh confirm inactive
O=c1c2ccccc2nc(Cc2cccc([N+](=O)[O-])c2)n1-c1ccc(O)cc1	none (no result: KCNQ2 enhance)
CCOc1ccc(-c2cc(C)[n+](CCO)c(-c3ccc(OCC)cc3)c2)cc1	none
c1ccc(-c2ccc(-c3n(-c4ccccn4)c4ccccc4[n+]3-c3ccccn3)cc2)cc1	KCNQ2 inh -7.71
Cc1nn(Cc2ccccc2Cl)c(C)c1C(=O)OCC(=O)N1CC(C)OC(C)C1 (stereo not drawn)	none
Cc1cccc(N=Cc2c(O)n(C)c(=O)n(C)c2=O)c1	none (no result: KCNQ2 enhance)
CCOc1ccc(-c2cc(C)[n+](CCc3ccc(OC)c(OC)c3)c(-c3ccc(OCC)cc3)c2)cc1	KCNQ2 inh -5.78
CC(NCc1ccc(Cl)c(Cl)c1)C(O)c1ccccc1 (stereo not drawn)	none (no result: KCNQ2 enhance)
CCOC(=O)c1c(C=O)c2ccccc2n1Cc1ccccc1F	none
Cc1ccc(S(=O)(=O)N[C@@H](CCCCN)C(=O)CCl)cc1	none (no result: KCNQ2 enhance)
Cc1ccc(-n2c(/C=C/c3ccc4c(c3)OCO4)nc3ccccc3c2=O)cc1	KCNQ2 inh -5.65
COC(=O)c1ccc(CC(C(=O)c2ccccc2)N(C)C)cc1 (stereo not drawn)	none (no result: KCNQ2 enhance)
CN(CC(=O)Nc1ccccc1-c1ccccc1)C1CCCCC1	KCNQ2 inh -6.38
CN(C)c1ccc(/C=C/C=C/c2sc3ccccc3[n+]2C)cc1	none
Clc1cnc(Oc2ccc(Oc3ncc(Cl)cc3Cl)cc2)c(Cl)c1	KCNQ2 inh -5.59
CCOC(=O)c1c(NC(=O)c2c(N)n(CCCOC)c3nc4ccccc4nc23)sc2c1CCCC2	none
CCCCn1c(=O)c(C(=O)NCc2ccccc2OC)c(O)c2ccccc21	KCNQ2 inh -6.22
CCc1ccccc1NC(=O)CNC1CCCCC1	none (no result: KCNQ2 enhance)
COc1ccc(C2=NCC(=S)Nc3ccc(Cl)cc32)cc1Cl	none
O=C1NC(=O)N(c2ccccc2)C(=O)/C1=C/c1coc2ccc(O)cc2c1=O	KCNQ2 inh -7.09
CC(C)(C)C(=O)Nc1ccc(S(=O)(=O)N2CC3CC(C2)c2cccc(=O)n2C3)cc1 (stereo not drawn)	none (no result: KCNQ2 enhance)
CCOC(=O)c1c(NC(=O)C(c2ccccc2)c2ccccc2)sc2c1C1CCN2CC1	KCNQ2 inh -7.24
COc1ccc(C2SCC(=O)Nc3c2c(C)nn3-c2ccccc2)cc1 (stereo not drawn)	none
Cc1ccc(C(=O)O)cc1N=Nc1c(O)[nH]c(=O)[nH]c1=O	none (no result: KCNQ2 enhance)
CC[n+]1c(/C=C/C=C/c2ccc(N(C)C)cc2)sc2ccccc21	KCNQ2 inh -7.89
Cc1ccc(Cn2ccccc2=N)cc1	none
Fc1ccc(C2=CCN(C(c3ccc(Cl)cc3)c3nnnn3Cc3ccccc3)CC2)cc1 (stereo not drawn)	none (no result: KCNQ2 enhance)
C=C(C=O)CC1CC(O)[C@]2(C)OC3CC4OC5C[C@]6(C)O[C@]7(C)CCC8OC9C[C@]%10(C)OC%11C(C)=CC(=O)OC%11CC%10OC9C[C@@H](C)C8OC7CC6O[C@]5(C)CC5OC5C4OC3CC2O1 (stereo partly drawn)	KCNQ2 inh -5.57
N=c1c[n+](C2CCCCC2)[n-]o1	none
O=C1NC(=O)[C@]2(Cc3ccccc3N3CCN(c4ccccc4)CC32)C(=O)N1Cc1ccccc1 (stereo partly drawn)	KCNQ2 inh -5.7
C/C1=C\[C@@H](C)C/C=C/[C@H]2[C@@H]3O[C@]3(C)[C@@H](C)[C@H]3[C@H](Cc4c[nH]c5ccccc45)NC(=O)[C@]32C(=O)/C=C/C(=O)[C@@H]1O	KCNQ2 enhance 8.3
C=C(CO)CC1CC(O)[C@]2(C)OC3CC4OC5C[C@]6(C)O[C@]7(C)CCC8OC9C[C@]%10(C)OC%11C(C)=CC(=O)OC%11CC%10OC9C[C@@H](C)C8OC7CC6O[C@]5(C)C/C=C\C4OC3CC2O1 (stereo partly drawn)	none
CCCc1nc2ccc(Br)cc2c(=O)n1-c1ccc([N+](=O)[O-])c(C(F)(F)F)c1	KCNQ2 inh -6.04
CCCCn1c(O)c(C(C)=Nc2ccc(C(=O)O)cc2)c(=O)[nH]c1=O	KCNQ2 enhance 5.62
O=C(c1ccccc1F)N1CCC2(CC1)OCCO2	none (no result: KCNQ2 enhance)
Cc1ccc(C)c(NP(=O)(Oc2ccccc2)Oc2ccccc2)c1	none
CC(C)N(Cc1ccco1)/N=C/c1c(O)n(Cc2ccccc2)c(=O)[nH]c1=O	none (no result: KCNQ2 enhance)
COc1cccc(CNCCc2c[nH]c3ccccc23)c1	none
COC(=O)c1c(C)[nH]c(C(=O)C(Cc2ccccc2)N(C)C)c1C (stereo not drawn)	none
O=C1NC(=O)[C@]2(Cc3ccccc3N3CCN(c4ccccc4)CC32)C(=O)N1c1ccccc1 (stereo partly drawn)	KCNQ2 inh -6.06
C/C(=N\NP(=S)(c1ccccc1)c1ccccc1)c1ccc(O)cc1O	none
CC1=C(/C=C/c2ccccc2)CCN(C)C1	none
CC(=O)Nc1ccccc1OP1(=O)COc2ccccc2OC1	none (no result: KCNQ2 enhance)
CCCCn1c(O)c(C(C)=NCCc2ccccc2)c(=O)[nH]c1=O	none
Cc1cccc(OP(=O)(Oc2ccccc2)OC(c2ccccc2)C(F)(F)F)c1 (stereo not drawn)	KCNQ2 inh -6.49
O=C1NC(=O)C2(Cc3ccccc3N3CCCC32)C(=O)N1Cc1ccccc1 (stereo not drawn)	none (no result: KCNQ2 enhance)
CC(C)(C)c1cc([N+](=O)[O-])cc(C(C)(C)C)c1O	none (no result: KCNQ2 enhance)
CC(C)(C#CC(=O)O)OOC(c1ccccc1)(c1ccccc1)c1ccccc1	KCNQ2 inh -11
C[n+]1c(-c2ccccc2)cc(-c2ccc(O)cc2)cc1-c1ccccc1	none
COc1cccc(C2(O)CCN(Cc3ccncc3)CC2)c1	none
COc1ccc(-n2c(/C=C/c3ccc4c(c3)OCO4)nc3ccccc3c2=O)cc1	none (no result: KCNQ2 enhance)
Cc1ccc(C(c2nnnn2Cc2ccccc2)N2CC=C(c3ccc(F)cc3)CC2)cc1 (stereo not drawn)	KCNQ2 inh -5.72
Cc1ccsc1C(=O)C1CCCN(Cc2c(C)nn(C(C)C)c2C)C1 (stereo not drawn)	none
O=C(c1csc2c1CCCCC2)N1CCC2(CC1)OCCO2	none (no result: KCNQ2 enhance)
Cc1ccc(-n2nc(C)c3c2NC(=O)CSC3c2ccc3c(c2)OCO3)cc1 (stereo not drawn)	KCNQ2 inh -5.63
CCc1nc2ccc(Br)cc2c(=O)n1-c1ccccc1C(F)(F)F	none (no result: KCNQ2 enhance)
O=[N+]([O-])c1ccc(-[n+]2c(-c3ccccc3)cc(-c3ccccc3)cc2-c2ccccc2)cc1	none
